Screen size: about 16,000 compounds; about 960 (6%) were called active.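 Rule for the calls: active = compound fluorescence over control fluorescence at most 0.8, a quencher, or at least a set upper limit, an enhancer; inactive = ratio between 0.8 and the set upper limit.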 Many of the other results were omitted from the sample, so actives are more common in it than they were.
Assay: Cy5 fluorescence quenchers or enhancers, artefact control for HCV NS3 helicase inhibitor project, biochemical, ChemBridge library, Cy5 readout (AID 720488)
Conditions: Cy5-dT15 DNA with NS3h, at 100 µM, actives lie on both sides, signal over control mean, under 1 quenches
In the case of `CS(=O)(=O)N(CC(=O)Nc1ccc(I)cc1)c1cccc(Cl)c1`, the fluorescence interference ratio was 0.92 (inactive).
For `COc1cc(/C=C2/C(=O)NC(=O)N(c3ccc(C)cc3)C2=O)ccc1OCCOc1ccc([N+](=O)[O-])cc1`, the fluorescence interference ratio was 0.823 (inactive).
With `NCCCCNc1ccc([N+](=O)[O-])cc1` the fluorescence interference ratio was 0.959 (inactive).
For `CCN(CC)c1ccc(C=C2C(=O)N(C)C(=O)N(C)C2=O)c(O)c1`, the fluorescence interference ratio was 2.02 (active).
With `CCOC(=O)c1ccc(-n2c(C)cc(/C=N\n3cnnc3)c2C)cc1` the fluorescence interference ratio was 1.03 (inactive).
With `O=C(NC(=S)Nc1ccc([N+](=O)[O-])cc1O)c1ccc(Br)cc1` the fluorescence interference ratio was 0.952 (inactive).
In the case of `CC(=O)c1cccc(NC(=O)c2ccc(N(Cc3ccc(Cl)cc3)S(C)(=O)=O)cc2)c1`, the fluorescence interference ratio was 0.635 (active).
In the case of `CSc1ccc(C=Nc2ccc(C#N)cc2)cc1`, the fluorescence interference ratio was 1.07 (inactive).
For `CCc1ccc2oc(-c3ccc(NC(=O)c4ccccc4[N+](=O)[O-])cc3)nc2c1`, the fluorescence interference ratio was 0.659 (active).
In the case of `CC1=C(C(=O)OC(C)C)C(c2ccc(Cl)c(Cl)c2)N2C(=O)CCSC2=N1` (configuration not stated), the fluorescence interference ratio was 0.92 (inactive).
With `O=C(Nc1c(F)cc(F)cc1Br)c1cc2n(n1)C(C(F)(F)F)CC(c1ccc(Cl)cc1)N2` (configuration not stated) the fluorescence interference ratio was 1.04 (inactive).
In the case of `O=C(/C=N/O)NCCCNCc1ccccc1`, the fluorescence interference ratio was 1.03 (inactive).
For `CCC(C)c1ccc(NC(=O)c2ccc([N+](=O)[O-])cc2)cc1` (configuration not stated), the fluorescence interference ratio was 1.06 (inactive).
For `COc1ccccc1/C=C1\SC(=S)N(CC(C)C)C1=O`, the fluorescence interference ratio was 0.946 (inactive).
In the case of `COc1ccc2oc(=O)c(C(=O)O)cc2c1`, the fluorescence interference ratio was 1.08 (inactive).
In the case of `N#Cc1c(SCC(=O)c2ccc(Cl)cc2)nc2c(c1-c1ccco1)CCCC2`, the fluorescence interference ratio was 0.953 (inactive).
In the case of `O=C(NC(NC(=O)C(c1ccccc1)c1ccccc1)c1ccc(F)cc1)C(c1ccccc1)c1ccccc1`, the fluorescence interference ratio was 1.07 (inactive).
In the case of `O=C(Nc1cc([N+](=O)[O-])ccc1O)c1ccc(C(=O)Nc2cc([N+](=O)[O-])ccc2O)cc1`, the fluorescence interference ratio was 1.24 (active).
In the case of `O=C(CSc1ncc(-c2ccccc2)[nH]1)Nc1ccc(Br)cc1`, the fluorescence interference ratio was 0.959 (inactive).
For `CSc1ccccc1NC(=O)CSc1nc2ccccc2o1`, the fluorescence interference ratio was 0.737 (active).
For `O=C(Nc1ccc([N+](=O)[O-])cc1)C1CC(=O)N(c2ccc(Cl)cc2)C1` (configuration not stated), the fluorescence interference ratio was 0.885 (inactive).
With `COc1ccc(C(=O)Nc2nc3ccc(C)cc3s2)cc1Br` the fluorescence interference ratio was 1.23 (active).
In the case of `CCOC(=O)NCc1ccc(N(C)C)cc1`, the fluorescence interference ratio was 0.963 (inactive).
In the case of `O=C(CN(c1ccc(Br)cc1)S(=O)(=O)c1ccccc1)NCC1CCCO1` (configuration not stated), the fluorescence interference ratio was 1.03 (inactive).
With `C=CCN1C(=O)/C(=C/c2ccccc2OCc2ccc([N+](=O)[O-])cc2)SC1=S` the fluorescence interference ratio was 1.07 (inactive).
For `COc1ccc(Br)cc1C(=O)Nc1ccc(F)c([N+](=O)[O-])c1`, the fluorescence interference ratio was 0.959 (inactive).
For `O=C1/C(=C\c2cccc(Br)c2)SC(=S)N1c1cccc(C(F)(F)F)c1`, the fluorescence interference ratio was 0.626 (active).
With `CCOC(=O)C1=C(C)N=c2s/c(=C/c3ccc(C(=O)OC)cc3)c(=O)n2C1c1ccc(OC(C)=O)cc1` (configuration not stated) the fluorescence interference ratio was 1.07 (inactive).
With `Cc1cc(C(N)=O)c(-c2ccccc2)o1` the fluorescence interference ratio was 1.04 (inactive).
With `CC(C)COc1ccc(C(=O)Nc2cc([N+](=O)[O-])ccc2Cl)cc1` the fluorescence interference ratio was 0.656 (active).
With `O=C(Nc1nc2ccccc2s1)c1ccc2c(c1)OCO2` the fluorescence interference ratio was 0.992 (inactive).
With `COC(=O)c1ccccc1NC(=O)c1cncc(Br)c1` the fluorescence interference ratio was 0.974 (inactive).
For `O=S(=O)(c1ccc(Br)c2ccccc12)N1CCOCC1`, the fluorescence interference ratio was 0.956 (inactive).
For `O=C(CSc1nc2ccccc2o1)Nc1ccc2c(c1)OCO2`, the fluorescence interference ratio was 0.937 (inactive).
With `O=C(COc1ccccc1Cl)Nc1ccc(O)cc1C(=O)O` the fluorescence interference ratio was 1 (inactive).
With `CCOc1ccccc1NC(=O)Cc1ccccc1` the fluorescence interference ratio was 1.03 (inactive).
For `CCOc1ccc(C(=O)Nc2ccc(Cl)c(-c3nc4ncccc4o3)c2)cc1Cl`, the fluorescence interference ratio was 1.17 (inactive).
In the case of `CC(=O)c1cccc(N2C(=O)C3C4C=CC(C5CC45)C3C2=O)c1` (configuration not stated), the fluorescence interference ratio was 0.66 (active).
In the case of `Cc1ccc(N2C(=O)C3C4c5ccccc5C(C)(c5ccccc54)C3C2=O)cc1` (configuration not stated), the fluorescence interference ratio was 0.929 (inactive).
With `CCc1ccccc1NC(=O)C(=O)NCc1ccco1` the fluorescence interference ratio was 1.09 (inactive).
For `CCOc1ccc(-n2c(O)c(C=C3C=CC=N3)c(=O)[nH]c2=O)cc1`, the fluorescence interference ratio was 0.942 (inactive).
With `Cc1ccc(NC(=O)c2ccc(NC(=O)c3ccc(Cl)cc3Cl)cc2)cc1` the fluorescence interference ratio was 0.959 (inactive).
In the case of `CC(C)(C)N1C(=O)NC(=O)C(=Cc2cccs2)C1=O`, the fluorescence interference ratio was 1.01 (inactive).
With `O=C(O)CC1S/C(=N\N=C/c2ccccc2O)N(c2ccc(O)cc2)C1=O` (configuration not stated) the fluorescence interference ratio was 1.05 (inactive).
With `Cc1cccc(N=C2NC(=O)CS2)c1C` the fluorescence interference ratio was 1 (inactive).
For `Cc1ccc(-c2cc(NC(=O)c3cccs3)n[nH]2)cc1`, the fluorescence interference ratio was 0.923 (inactive).
For `CCOC(=O)c1ccc(NC(=O)C(=O)NCc2ccc(C)cc2)cc1`, the fluorescence interference ratio was 1 (inactive).
With `CCOC(=O)c1sc(NC(=O)COc2ccc(C)cc2C)c(C(=O)OCC)c1C` the fluorescence interference ratio was 0.985 (inactive).
For `O=C1C2C3C=CC(C3=C(c3ccccc3)c3ccccc3)C2C(=O)N1c1cccc(C(F)(F)F)c1` (configuration not stated), the fluorescence interference ratio was 1.02 (inactive).
In the case of `O=C1/C(=C\c2cn(Cc3ccccc3F)c3ccccc23)SC(=S)N1c1ccc([N+](=O)[O-])cc1`, the fluorescence interference ratio was 0.998 (inactive).
With `COc1ccc2[nH]cc(CCNC=O)c2c1` the fluorescence interference ratio was 1.01 (inactive).
For `COC(=O)c1c(C)oc2ccc(OCC(=O)c3ccccc3)cc12`, the fluorescence interference ratio was 0.818 (inactive).
With `Cc1cccc(NS(=O)(=O)c2ccc([N+](=O)[O-])cc2)n1` the fluorescence interference ratio was 0.931 (inactive).
In the case of `CC(C)N1C(=O)/C(=C/c2ccc(O)cc2)SC1=S`, the fluorescence interference ratio was 0.867 (inactive).
With `O=C(CSc1nnc(-c2ccc(Br)cc2)o1)OCc1ccccc1` the fluorescence interference ratio was 0.95 (inactive).
In the case of `NC(=O)NC(c1ccccc1)c1ccc(I)cc1` (configuration not stated), the fluorescence interference ratio was 1.01 (inactive).
For `O=C(NCCN1CCN(S(=O)(=O)c2ccccc2)CC1)C(=O)Nc1ccc(Br)cc1`, the fluorescence interference ratio was 1.01 (inactive).
For `Nc1ccc(Sc2ccccc2[N+](=O)[O-])cc1`, the fluorescence interference ratio was 0.899 (inactive).
With `COCCOC(=O)c1c(C)oc2ccc(OCC(N)=O)cc12` the fluorescence interference ratio was 1.05 (inactive).
With `CN(C)/C=C(/Cl)C=C1C(=O)c2ccccc2C1=O` the fluorescence interference ratio was 0.757 (active).
With `Cc1cccc(NC(=O)COc2ccc3ccccc3c2)c1C` the fluorescence interference ratio was 1.12 (inactive).
For `Cc1cc(OCC(=O)Nc2c(C)cccc2C)ccc1Cl`, the fluorescence interference ratio was 0.96 (inactive).
